Molecules are shown by their SMILES.

The test concerns the target AMP-activated protein kinase, AMPK (Homo sapiens) (UniProt P54646+O43741+P54619+Q9UGJ0+Q9Y478+Q13131+Q9UGI9). The experiment in a line: AMP-dependent Kinase enzyme assay. An in vitro enzyme assay that detects ADP turnover that is directly proportional to AMPK activity. This uses naive AMPK that is activated during the assay with MK-8722. The class given is functional. The conditions noted are these: 30 µM. Also noted: scale not given: direction of the effect not stated beside the values.
Take `O=S(=O)(NC1CCOC1)c1ccc(C(F)(F)F)nc1` (stereo not given): the Percent Effect was determined as 6.19%.

Turning to `NC1CCCc2c1cnn2-c1cc(F)cc(F)c1` (stereo not given), the Percent Effect came to 10.6%.

As to `Cc1nc(C)c(C(=O)N2CCCc3c(F)ccc(F)c32)o1`, the Percent Effect was -2.55%.

Turning to `NC(=O)c1csc(N2C[C@@H](CN3CCC(O)CC3)[C@@H](CO)C2)n1`, the Percent Effect was -1.72%.

Regarding `CC(C)(CNC(=O)c1ccc(Cl)o1)NC(=O)OC(C)(C)C`, the Percent Effect was -2.97%.

For the compound `Cc1ncsc1COC(=O)c1cccc2c1OCCO2`, the Percent Effect came out at 7.13%.

On to `CS(=O)(=O)Cc1noc(CN(Cc2ccco2)c2ccccc2)n1`, for which the Percent Effect worked out at 3.02%.

With `Cc1ccc(OCCN(C)C2CCOC2=O)cc1` (stereo not given), the Percent Effect amounted to 0.0432%.

With `CN1CCN(C2CCN(Cc3cn4ccccc4n3)CC2)C1=O`, the Percent Effect was determined as 41.9%.

For `NC(=O)COc1cccc(Cn2cccn2)c1`, the Percent Effect is -6.59%.

Take `CCS(=O)(=O)N1Cc2ccccc2CC1C(=O)OCc1c(C)noc1C` (stereo not given): the Percent Effect was -0.838%.

Regarding `N#Cc1cccnc1Nc1ccc(N2CCC(C(N)=O)CC2)cc1`, the Percent Effect worked out at 19%.

Turning to `Cc1nsc(C(=O)NCCCc2ccccc2)n1`, the Percent Effect is 1.51%.

For the compound `O=C(NCCCn1cccn1)C1COCC(=O)N1Cc1ccccc1` (stereo not given), the Percent Effect is -3.92%.

With `CN(Cc1ccccc1)c1cnn(CC2COCCO2)c(=O)c1` (stereo not given), the Percent Effect worked out at 10.8%.

`COC(=O)C1CN(Cc2cc(F)ccc2Br)CCO1` (stereo not given): the Percent Effect was -6.48%.

As for `CC[C@@H](CO)NC(=O)c1cc(COc2ccc(OC)cc2Cl)[nH]n1`, the Percent Effect is -0.681%.

For `CN(C)Cc1cccc(-c2cccnc2C(=O)NCc2ccco2)c1`, the Percent Effect came out at 20%.

`Cn1cc(-c2cc(C(=O)N3CCOCC3)c3ccc(F)cc3n2)cn1`: the Percent Effect was determined as 18.9%.

For the compound `CN(C)S(=O)(=O)c1ccc(=O)n(CC2CCCO2)c1` (stereo not given), the Percent Effect stood at 20.4%.

For `CN(CCNC(=O)Nc1ccn(C)n1)Cc1ccc(F)cc1`, the Percent Effect was determined as 3.18%.

As to `Cc1cc(CNC2(CO)CCOCC2)ccc1Br`, the Percent Effect stood at 5.13%.

Regarding `CC(C)c1noc(C(C)N2CCN(Cc3nc4ccccc4[nH]3)CC2)n1` (stereo not given), the Percent Effect was -0.358%.

Take `O=C1CN([C@@H]2CC[C@@H](NS(=O)(=O)c3ccccc3F)[C@H]2O)CCN1`: the Percent Effect is -4.46%.

Take `Cc1cc(=O)n2nc(Oc3ccc(Cl)c(C)c3)sc2n1`: the Percent Effect was -6.95%.

With `CCOc1ccc2cc(C(=O)NCCNc3ccc(C)nn3)[nH]c2c1`, the Percent Effect was found to be 6.22%.

As for `CCCn1cc(-c2cc(C(=O)N(C)C)c3cccc(C)c3n2)cn1`, the Percent Effect was 7.04%.

Regarding `COc1ccc(CC2(CO)CCN(c3cc(N)ncn3)CC2)cc1`, the Percent Effect was 8.25%.

Consider `CCOc1ccccc1-n1c(C2CC2)n[nH]c1=O`, for which the Percent Effect worked out at 2.2%.

Regarding `CCn1cnnc1CCNC(=O)c1ccc(F)c(Br)c1`, the Percent Effect is -5.58%.

On to `COCCCNc1ncnc2c1CCN(C(=O)CC1C=CCC1)CC2` (stereo not given), for which the Percent Effect stood at 11.8%.

For `CNS(=O)(=O)CC(=O)NCc1cc2c(s1)CCCCC2`, the Percent Effect was -1.26%.

Turning to `CCc1oc(C(=O)N[C@@H]2c3ccccc3C[C@@H]2O)cc1C`, the Percent Effect was -3%.

Turning to `CC(C)Cn1nc(-c2ccc(C(=O)O)cc2)cc1-c1ccc(F)cc1`, the Percent Effect came out at 22.7%.

For `Cc1nn(C)c(C)c1C1COCCN1C(=O)CC(C)(C)C` (stereo not given), the Percent Effect is -3.31%.

`CN(C)c1cccc(C(=O)Nc2cnn(Cc3ccccn3)c2)c1`: the Percent Effect was -43.1%.

On to `C[C@@H]1CN(C(=O)Cn2ccc3ncccc3c2=O)C[C@H](C)O1`, for which the Percent Effect is -2.09%.

With `COc1cccc(C(=O)N2CCN(C(=O)CCCc3cn[nH]c3)CC2)c1`, the Percent Effect was -1.35%.

Regarding `O=C(O)CCn1ccc2c(nnc3c(-c4ccc(F)cc4)cnn32)c1=O`, the Percent Effect amounted to 18.8%.

Regarding `O=C(CN1CCOCC1)N(c1ccccc1)c1ccccc1`, the Percent Effect was 8.05%.

(Values after ChEMBL document CHEMBL3988442, “University of Dundee, Small-Polar-MMV Screening Library” (2021).)
